Measurements as given in PubChem BioAssay AID434961 (Broad Institute, 2010).
The campaign covered roughly 7,700 compounds. About 15 (0.2%) were called active. Another 6% or so got no clear call; they are omitted.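 The calls were made as follows: active = more than half of replicate wells with inhibition above about 18% (limit read from the data, passing the limit was not always enough); inconclusive = exactly half of replicate wells above that limit; inactive = fewer than half of replicates above it.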 This excerpt belongs to a sample that is enriched for actives.

The compounds below were run against Regulator of chromosome condensation (Homo sapiens) + GTP-binding nuclear protein Ran (Homo sapiens) + Importin subunit beta-1 (Homo sapiens) (UniProt P18754+P62826+Q14974) (assay: RanGTP/importin-beta interaction disruptors – biochemical, CFP-Ran/YFP-importin-beta FRET, RCC1, cell-free, primary screen (AID 434961;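 also: 0% = DMSO wells and 100% inhibition = RanGDP control wells on each plate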)). Conditions: hits give high values, concentration not given here.

inhibition, active:
C[C@H](CO)N1C[C@H](C)[C@@H](CN(C)S(=O)(=O)c2cccs2)Oc2ccc(NC(=O)Cc3ccccc3)cc2CC1=O 19.8%, C[C@@H]1CCCCO[C@@H](CN(C)C(=O)CCC(F)(F)F)[C@@H](C)CN([C@@H](C)CO)C(=O)c2cc(NC(=O)CCC(F)(F)F)ccc2O1 17.9%, Cc1noc(C)c1NC(=O)N(C)C[C@@H]1Oc2ccc(N(C)C)cc2CC(=O)N([C@H](C)CO)C[C@H]1C 24.7%, C[C@@H]1CN([C@H](C)CO)C(=O)c2cc(NS(C)(=O)=O)ccc2O[C@@H](C)CCCCO[C@@H]1CN(C)Cc1ccncc1 30%, C[C@H]1CN([C@@H](C)CO)C(=O)c2cccc(NC(=O)c3ccc(-c4nccs4)cc3)c2O[C@H]1CN(C)C(=O)Nc1ccccc1 18.7%, C[C@@H]1CN([C@H](C)CO)C(=O)c2cccc(NC(=O)c3ccc(-c4nccs4)cc3)c2O[C@@H]1CN(C)CC1CC1 29.6%, C[C@@H]1CN([C@@H](C)CO)C(=O)c2cc(NS(C)(=O)=O)ccc2O[C@@H](C)CCCCO[C@H]1CN(C)C(=O)Cc1ccccc1 20.6%, C[C@H](CO)N1C[C@H](C)[C@@H](CN(C)Cc2ccncc2)Oc2c(NS(C)(=O)=O)cccc2C1=O 29.9%, COc1ccc(CN(C)C[C@H]2Oc3ccc(NC(=O)Nc4ccc(C(F)(F)F)cc4)cc3C(=O)N([C@@H](C)CO)C[C@H]2C)cc1 31.1%, C[C@@H]1CCCCO[C@H](CN(C)Cc2ccc3c(c2)OCO3)[C@@H](C)CN([C@H](C)CO)C(=O)c2cc(NC(=O)CCCN(C)C)ccc2O1 20.5%, COC(=O)N(C)C[C@H]1OCc2cn(nn2)CCCC(=O)N([C@@H](C)CO)C[C@H]1C 18.2%

inhibition, inactive:
C[C@@H]1CCCCO[C@@H](CN(C)C(=O)CCC(F)(F)F)[C@@H](C)CN([C@@H](C)CO)C(=O)c2cc(NS(=O)(=O)c3cccs3)ccc2O1 5.99%, C[C@@H]1CN([C@@H](C)CO)C(=O)c2cc(NC(=O)CCCN(C)C)ccc2O[C@@H](C)CCCCO[C@H]1CN(C)Cc1ccc2c(c1)OCO2 7.22%, C[C@@H]1CCCCO[C@H](CN(C)Cc2ccncc2)[C@H](C)CN([C@H](C)CO)C(=O)c2cc(NC(=O)c3ccncc3)ccc2O1 -0.929%, C[C@H]1CN([C@@H](C)CO)C(=O)Cc2cc(NC(=O)Cc3ccccc3)ccc2O[C@@H]1CN(C)S(=O)(=O)c1cccs1 -0.944%, C[C@H]1CN([C@@H](C)CO)C(=O)c2cccc(NC(=O)c3ccc(-c4nccs4)cc3)c2O[C@@H]1CN(C)C(=O)Nc1ccccc1 0.856%, COc1ccc(NC(=O)N(C)C[C@@H]2Oc3ncc(C#Cc4ccccc4)cc3C(=O)N([C@H](C)CO)C[C@@H]2C)cc1 2.4%, COC(=O)N(C)C[C@H]1OCc2cn(nn2)CCCC(=O)N([C@H](C)CO)C[C@@H]1C -1.56%, COc1ccc(CN(C)C[C@H]2Oc3ccc(NC(=O)Cc4cn(C)c5ccccc45)cc3C(=O)N([C@H](C)CO)C[C@H]2C)cc1 -2.11%, Cc1noc(C)c1S(=O)(=O)Nc1ccc2c(c1)CC(=O)N([C@H](C)CO)C[C@@H](C)[C@@H](CN(C)C(=O)NC(C)C)O2 -4.94%, COc1ccc(S(=O)(=O)N(C)C[C@@H]2Oc3c(NC(=O)c4ccncc4)cccc3C(=O)N([C@@H](C)CO)C[C@H]2C)cc1 -7.21%, Cc1noc(C)c1NC(=O)N(C)C[C@@H]1Oc2ccc(NC(=O)Nc3cccc4ccccc34)cc2C(=O)N([C@H](C)CO)C[C@H]1C -0.0777%, CNC[C@H]1Oc2ccc(NC(=O)NC(C)C)cc2CC(=O)N([C@H](C)CO)C[C@H]1C -4.07%, Cc1noc(C)c1NC(=O)N(C)C[C@@H]1Oc2ccc(NC(=O)Cc3ccccc3)cc2C(=O)N([C@@H](C)CO)C[C@H]1C 6.07%, C[C@H]1CN([C@@H](C)CO)C(=O)c2cccc(NC(=O)c3ccc(-c4nccs4)cc3)c2O[C@H]1CN(C)CC1CC1 1.58%, C[C@H](CO)N1C[C@H](C)[C@@H](CN(C)Cc2ccc(Cl)c(Cl)c2)Oc2c(NS(=O)(=O)c3cccs3)cccc2C1=O 3.33%, COc1ccc(NC(=O)Nc2ccc3c(c2)C(=O)N([C@@H](C)CO)C[C@@H](C)[C@H](CN(C)Cc2ccc(C(=O)O)cc2)O3)cc1 0.138%, C[C@H](CO)N1C[C@H](C)[C@H](CN(C)C(=O)c2ccncc2)OCCCC[C@H](C)Oc2ccc(NS(=O)(=O)c3ccccc3)cc2C1=O -1.72%, COc1ccc(CN(C)C[C@@H]2Oc3c(NS(=O)(=O)c4cn(C)cn4)cccc3C(=O)N([C@H](C)CO)C[C@@H]2C)cc1 -1.87%, C[C@@H]1CN([C@H](C)CO)C(=O)Cc2cc(NC(=O)Nc3ccccc3)ccc2O[C@@H]1CN(C)C(=O)Nc1ccc(C(F)(F)F)cc1 -1.14%, C[C@H](CO)N1C[C@H](C)[C@@H](CN(C)C(=O)Nc2ccc(F)cc2)Oc2c(NS(=O)(=O)c3ccc(Cl)cc3)cccc2C1=O 2.75%, CNC[C@H]1Oc2ccc(NC(=O)Cc3ccccc3)cc2C(=O)N([C@H](C)CO)C[C@@H]1C -10.8%, C[C@H](CO)N1C[C@H](C)[C@H](CN(C)S(=O)(=O)c2cccs2)Oc2c(NC(=O)Nc3ccc(C(F)(F)F)cc3)cccc2C1=O 3.84%, C[C@H]1CN([C@@H](C)CO)C(=O)CCCn2nncc2CO[C@H]1CN(C)C(=O)Nc1ccccc1F 0.229%, Cc1noc(C)c1NC(=O)N(C)C[C@H]1Oc2ccc(N(C)C)cc2CC(=O)N([C@@H](C)CO)C[C@H]1C -0.258%, C[C@@H]1CN([C@H](C)CO)C(=O)c2cc(NC(=O)c3ccncc3)ccc2O[C@@H]1CN(C)C 0.131%, C[C@H](CO)N1C[C@H](C)[C@@H](CN(C)C(=O)Nc2ccc3c(c2)OCO3)Oc2ccc(N(C)C)cc2C1=O -2.04%, C[C@@H]1CN([C@@H](C)CO)C(=O)c2cc(NC(=O)Nc3ccc4c(c3)OCO4)ccc2O[C@@H]1CN(C)Cc1ccc(C(=O)O)cc1 -3.71%, C[C@@H]1CCCCO[C@@H](CN(C)Cc2ccccc2)[C@@H](C)CN([C@H](C)CO)C(=O)c2cc(N(C)C)ccc2O1 -4.07%, Cc1noc(C)c1NC(=O)N(C)C[C@@H]1Oc2c(NC(=O)c3ccc(-c4nccs4)cc3)cccc2C(=O)N([C@@H](C)CO)C[C@@H]1C -3.18%, COc1ccc(CN(C)C[C@@H]2Oc3ccc(NC(=O)Nc4ccc(C(F)(F)F)cc4)cc3CC(=O)N([C@H](C)CO)C[C@@H]2C)cc1 1.78%, CC(C)NC(=O)N(C)C[C@H]1OCCCC[C@H](C)Oc2ccc(NC(=O)CCCN(C)C)cc2C(=O)N([C@H](C)CO)C[C@@H]1C -1.47%, Cc1noc(C)c1S(=O)(=O)Nc1cccc2c1O[C@H](CN(C)Cc1ccc3c(c1)OCO3)[C@H](C)CN([C@H](C)CO)C2=O -8.22%, C[C@@H]1CN([C@H](C)CO)C(=O)c2cccc(NS(=O)(=O)c3cn(C)cn3)c2O[C@H]1CN(C)C -0.231%, Cc1noc(C)c1NC(=O)N(C)C[C@H]1Oc2ccc(NC(=O)Cc3ccccc3)cc2C(=O)N([C@H](C)CO)C[C@H]1C 4.11%, C[C@@H]1CCCCO[C@@H](CN(C)C(=O)CCC(F)(F)F)[C@H](C)CN([C@@H](C)CO)C(=O)c2cc(NS(=O)(=O)c3ccccc3)ccc2O1 -3.22%, CC(C)NC(=O)N(C)C[C@H]1Oc2ccc(NC(=O)CCC(F)(F)F)cc2C(=O)N([C@H](C)CO)C[C@@H]1C -4.13%, C[C@@H]1CN([C@@H](C)CO)C(=O)CCCn2cc(nn2)CO[C@H]1CN(C)C(=O)Nc1ccc(-c2cccs2)cc1 -3.35%, Cc1noc(C)c1S(=O)(=O)N(C)C[C@@H]1Oc2ccc(NC(=O)C3CCCCC3)cc2CC(=O)N([C@@H](C)CO)C[C@@H]1C -3.61%, C[C@H](CO)N1C[C@H](C)[C@@H](CN(C)S(=O)(=O)c2ccccc2)Oc2ccc(NC(=O)NC3CCCCC3)cc2C1=O 3.44%, CC(C)NC(=O)N(C)C[C@@H]1Oc2c(NS(=O)(=O)c3ccccc3)cccc2C(=O)N([C@H](C)CO)C[C@H]1C 4.93%, COC(=O)N(C)C[C@@H]1OCc2cn(nn2)CCCC(=O)N([C@@H](C)CO)C[C@@H]1C 2.64%, C[C@H](CO)N1C[C@H](C)[C@H](CN(C)Cc2ccc3c(c2)OCO3)Oc2ccc(NC(=O)CCC(F)(F)F)cc2CC1=O 0.912%, C[C@H]1CN([C@@H](C)CO)C(=O)c2cccc(NS(=O)(=O)c3ccc(Cl)cc3)c2O[C@H]1CN(C)Cc1ccncc1 -0.815%, C[C@@H]1CCCCO[C@H](CN(C)Cc2ccncc2)[C@H](C)CN([C@H](C)CO)C(=O)c2cc(NS(C)(=O)=O)ccc2O1 0.0179%, C[C@@H]1CN([C@@H](C)CO)C(=O)Cc2cc(NC(=O)Nc3ccc4c(c3)OCO4)ccc2O[C@H]1CN(C)C(=O)NC1CCCCC1 -2.22%, C[C@@H]1CN([C@@H](C)CO)C(=O)Cc2cc(NC(=O)Nc3ccc4c(c3)OCO4)ccc2O[C@@H]1CN(C)CC1CC1 2.45%
